# According to the supplement of paper PMC3334620:
# Over roughly 33,000 sequences, “E-score (-0.5 to 0.5)” has its median near -0.043; the highest 2% begin near 0.37. The entries come from a sample that favours the highest values as a whole.
# Target: T1, Upc2 (UniProt Q12151)
# T1 sequence: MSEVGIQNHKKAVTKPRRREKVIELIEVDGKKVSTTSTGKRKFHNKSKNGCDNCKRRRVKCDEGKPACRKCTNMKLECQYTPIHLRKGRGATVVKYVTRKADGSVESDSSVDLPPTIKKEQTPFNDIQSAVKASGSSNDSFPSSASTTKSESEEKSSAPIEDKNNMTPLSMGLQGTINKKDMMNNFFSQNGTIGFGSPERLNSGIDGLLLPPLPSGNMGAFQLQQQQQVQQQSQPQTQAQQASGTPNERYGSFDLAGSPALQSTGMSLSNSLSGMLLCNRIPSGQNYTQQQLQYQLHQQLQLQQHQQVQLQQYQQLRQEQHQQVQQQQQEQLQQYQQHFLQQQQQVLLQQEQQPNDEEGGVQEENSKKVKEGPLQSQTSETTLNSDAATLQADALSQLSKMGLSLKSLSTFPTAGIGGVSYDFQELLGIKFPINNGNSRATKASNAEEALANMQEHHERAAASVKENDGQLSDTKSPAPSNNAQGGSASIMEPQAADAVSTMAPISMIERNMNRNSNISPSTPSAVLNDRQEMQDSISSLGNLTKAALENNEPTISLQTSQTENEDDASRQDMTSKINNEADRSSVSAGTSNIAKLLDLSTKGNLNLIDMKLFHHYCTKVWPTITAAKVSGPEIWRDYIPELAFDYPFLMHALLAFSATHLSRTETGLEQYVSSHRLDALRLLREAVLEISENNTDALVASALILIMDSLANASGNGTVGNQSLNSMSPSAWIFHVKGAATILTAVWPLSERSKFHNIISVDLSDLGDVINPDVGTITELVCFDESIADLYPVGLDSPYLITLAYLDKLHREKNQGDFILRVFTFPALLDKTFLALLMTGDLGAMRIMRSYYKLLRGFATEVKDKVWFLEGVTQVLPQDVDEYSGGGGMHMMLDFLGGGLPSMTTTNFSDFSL
# Experiment: PBM E-score (8-mer binding enrichment) (E-score (-0.5 to 0.5)); higher = stronger / more preferred TF binding
# Details: protein concentration: 200 nM; construct: GST-full length
# Procedure: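 Universal 'all 10-mer' protein binding microarrays (Agilent AMADID 015681) probed with GST-tagged S. cerevisiae TFs (full-length or DBD) made by in vitro transcription/translation (PURExpress), about 100-200 nM. Bound TF was detected with fluorescent anti-GST. Each ungapped 8-mer (which stands for itself and its reverse complement) is scored by the PBM enrichment score (E-score), a modified Wilcoxon-Mann-Whitney statistic from -0.5 to +0.5, computed with the Universal PBM Analysis Suite. Scale: above 0.35 generally sequence-specific binding.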
row,Sequence,PBM E-score
1,ATTCGTTC,0.428
2,AAATCTAA,-0.16
3,AGTTTATA,0.129
4,AGTACCGA,-0.0766
5,ATCATACA,0.0941
6,CTTACGAC,0.406
7,CGCTGCAC,-0.0173
8,TACGAGGA,0.464
9,GATCGTCC,-0.151
10,TCAGCCAA,-0.177
11,TCTACGAA,0.335
12,CGCCTATC,-0.0576
13,ACCGATAT,0.0732
14,TGTACAAA,0.0122
15,CCTTAACA,-0.0468
16,GGTAACGA,0.346
17,AACGATCC,0.345
18,CGTATAAG,0.481
19,CCTAGCGA,-0.299
20,AGCGTACC,0.212
21,AATCGTAG,0.241
22,CGTTCATC,0.353
23,CGTAAACG,0.473
24,CAACGGGC,0.00552
25,ACTGCGCC,-0.147

row,Sequence,PBM E-score
1,ATGTCCTA,0.0227
2,CATCACGG,0.0314
3,CCCTATAA,-0.00945
4,CCGGGCAC,-0.214
5,CCCCTATA,0.0494
6,AAATACGC,0.212
7,CCGTACCG,0.389
8,AAAAGACA,0.0436
9,ATCCACCC,-0.179
10,AGTATATA,0.282
11,GCACGGAA,-0.15
12,ATAAAAAG,0.0686
13,CTCTACGC,0.0628
14,GACGTTCA,0.0943
15,CACTGACG,-0.152
16,CATCTGGG,-0.133
17,TCAGAAAA,-0.153
18,CGTACCGC,0.416
19,AGTACACG,0.198
20,GAGGGGGA,-0.0209
21,CCGTTCCC,0.385
22,CGTCGTTC,0.464
23,ACCATTAC,0.17
24,GTCTGGAA,-0.122
25,AAACGCTG,0.244

row,Sequence,PBM E-score
1,AGGGAACC,-0.104
2,ACGAGCCT,0.396
3,AGGTCGTC,0.0416
4,GTGTCGTA,0.44
5,AATACGTA,0.196
6,CCTATAGC,-0.286
7,CATAAACC,-0.075
8,GAAACGGC,0.187
9,AGAACGTG,-0.00321
10,TGAACGCA,0.189
11,AAAGAAGT,-0.0114
12,TCTCGTCA,-0.0265
13,GACCCGAA,-0.0162
14,ACGCTTAA,0.135
15,GAAACGCC,0.0519
16,ACCACCTC,-0.111
17,GGACGGGA,-0.0849
18,AATACGCT,0.212
19,AATACCGC,-0.131
20,CCCTTATC,-0.205
21,CACGACAA,0.0377
22,ATGCACCA,-0.188
23,CGTAAAAA,0.404
24,CATTACGA,0.316
25,GGGTCAAC,-0.231

row,Sequence,PBM E-score
1,CTCATACC,0.051
2,AGAACAAA,0.103
3,ATAACGTG,0.0885
4,AGCCAACA,-0.098
5,GGATGGCA,0.0444
6,GTCCACAA,-0.215
7,CGTCGTAG,0.37
8,CGGCCGTC,-0.0655
9,GGATACTA,-0.183
10,CCGAGTCC,-0.0483
11,TCTTGAAA,0.0803
12,ACTGTACC,-0.077
13,CCATACGA,0.473
14,AAGCGACT,0.243
15,ATGCTTAC,-0.0957
16,CGTGATTA,0.0822
17,GCCCCGCC,0.112
18,ACCGAAGG,0.0458
19,AGTTACGA,0.383
20,ATACGGCA,0.422
21,ACGAGAAC,0.375
22,CCGTACGA,0.443
23,CATCAGCC,-0.104
24,ACGAGTAT,0.376
25,ACTCTACT,0.0626

row,Sequence,PBM E-score
1,CTACGGCC,-0.0664
2,ATGGACCA,0.0213
3,CAACGAAA,0.221
4,CGCTGGAA,-0.186
5,ATCGTATC,0.426
6,TTACGGAA,0.258
7,CGATACAA,0.0776
8,AAGAGACG,0.102
9,CACAAACA,-0.0461
10,CGTACCTC,0.361
11,CCTTACGA,0.407
12,AAACGACC,0.458
13,TCACGTAA,0.0344
14,CGGAAGCC,-0.0575
15,AGAACGAT,0.342
16,AACGTATT,0.212
17,CTATAATA,-0.055
18,AGTTGCGA,0.0264
19,AGTTTAAC,0.174
20,ACGCTGGA,0.0743
21,AAAGGATC,-0.127
22,CTGTCGTA,0.447
23,AGGTACGA,0.47
24,AGAGGCAC,-0.00593
25,ACCGTACT,0.214

row,Sequence,PBM E-score
1,GGGACGAC,-0.244
2,AACGGAAA,0.216
3,AACGTACG,0.386
4,AACGAACA,0.426
5,AGTTGTTC,0.127
6,ACCACACC,-0.185
7,GCGAGGCA,0.195
8,AAAACTAC,0.137
9,ATACGGGC,0.426
10,GGGTATAC,0.255
11,AAACCGTC,-0.0199
12,AACGTTCG,0.212
13,AGTATACT,0.242
14,GATCGTTA,0.291
15,CCCGTACG,0.393
16,ATATAAAC,0.187
17,ACACCATC,-0.205
18,AGGCGTGA,-0.00507
19,TAACGTCA,0.0914
20,CGTCGTAC,0.474
21,GTATAGCA,0.377
22,GCGTATAC,0.454
23,GTGTCCTA,-0.0178
24,AGAGCGTA,0.223
25,ATTTAACA,0.0412

row,Sequence,PBM E-score
1,CACTCAGC,-0.223
2,CGCTTACA,0.178
3,CCTTACTA,0.029
4,CACACGAG,0.155
5,TCCGACCA,0.0761
6,GACTCGCA,-0.0142
7,GGATCGAA,0.211
8,GCGTTTGA,0.151
9,ATCGTAGG,0.165
10,CCACAGCG,-0.302
11,CCGAACGG,0.199
12,CCGAACGA,0.384
13,CCGAGTGA,0.102
14,ACGAGGGC,0.388
15,TAACGAAA,0.334
16,CGTACGCC,0.312
17,GAGGGCGC,-0.0991
18,CGGTATAA,0.267
19,GCCGTGCA,-0.291
20,AGCTCTCA,-0.214
21,CGTACATC,0.352
22,CGAAACAA,0.188
23,GGCGTCCA,-0.398
